Assay outcomes deposited in PubChem BioAssay by National Center for Advancing Translational Sciences (NCATS).
TRHR PAM = allosteric enhancers of human TRH receptor | enhancement, % at 2 µM | 0.66% of 360,000 active | TRHR cells, fluo-8 calcium fluorescence, EC20 TRH enhancement | AID 493056 | P34981; in the data active = enhancement above about 30%; note: 0% is about no effect
Target sequence (P34981 whole entry, looked up): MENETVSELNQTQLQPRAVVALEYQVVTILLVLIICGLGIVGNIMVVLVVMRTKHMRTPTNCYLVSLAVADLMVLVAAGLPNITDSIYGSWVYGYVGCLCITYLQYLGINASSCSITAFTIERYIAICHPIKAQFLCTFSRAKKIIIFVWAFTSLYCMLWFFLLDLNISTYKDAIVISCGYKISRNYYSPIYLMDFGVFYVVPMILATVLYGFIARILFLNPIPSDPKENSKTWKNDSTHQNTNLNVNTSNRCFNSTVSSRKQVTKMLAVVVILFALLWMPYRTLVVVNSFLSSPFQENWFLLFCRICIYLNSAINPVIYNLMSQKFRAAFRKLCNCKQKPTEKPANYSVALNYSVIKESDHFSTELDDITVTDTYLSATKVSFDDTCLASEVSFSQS
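TRHR-expressing cells loaded with fluo-8 calcium dye were read kinetically (ex 480/em 530) during compound addition, then stimulated with an EC20 of TRH (10 nM final). Enhancement of the Gq-mediated intracellular calcium response was scored.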
D1 PAM = human D1 dopamine receptor positive modulation; P21728; HEK293 TREx D1 cells, calcium flux, dopamine EC20 potentiation; potentiation, % at 10 µM; 0.036% of 360,000 active; AID 504651; in the data active = potentiation above about 30%; note: 0% is about no effect
D1 ag = human D1 receptor agonism; P21728; HEK293 T-REx D1 cells, calcium flux, agonist mode; 1% of 360,000 active; activation, % at 2 µM; note: 0% is about no effect
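Inducible HEK293 T-REx D1 cells, force-coupled to calcium signalling, were plated at 4000 cells/well with tetracycline and held overnight at 30 C. After no-wash calcium dye loading, compound-evoked calcium rise over 180 s flagged agonists.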
TRHR ag = agonists of human TRH receptor. P34981. TRHR cells, calcium flux fluo-8, FDSS agonist mode. activation, % at 2 µM. 0.18% of 360,000 active. AID 493084; note: 0% is about no effect
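TRHR-expressing cells, plated overnight in medium with 10% serum, were loaded with fluo-8 calcium dye at room temperature. After a 10 s baseline, library compound was pin-added and calcium release was recorded kinetically (ex 480/em 530) as agonist response.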
D1 antag = blocks dopamine activation of the human D1 receptor. P21728. HEK293 TREx D1 cells, calcium flux, dopamine EC80; active compounds read low. activity change, negative = inhibition, % at 10 µM. 3.2% of 360,000 active. AID 504652; in the data active = activity change below about -30%; note: % is set by controls: 0 for no effect and ±100 for the full control effect
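Antagonism measured as reduced calcium response to an EC80 dopamine addition following 180 s compound pre-read; cells were inducible HEK293 Trex D1 plated overnight at 30 C, read kinetically at 1 cycle/sec.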
An asterisk follows results filed as active; . = no result shown; ! = a repeat was not active. Compounds with a hit are over-represented: about 4.7% of the library has one in this group of screens. Cut-off read from the data, not from the text of the source, unless noted: active = activation above about 30%; inactive = the rest.

SMILES	TRHR PAM	D1 PAM	D1 ag	TRHR ag	D1 antag
O=C1Nc2ccccc2C1(c1ccccc1)c1ccccc1	-2	-6	33*	0	7
COc1cc([N+](=O)[O-])ccc1NC(=O)N1CCC2(CC1)Nc1cc(F)ccc1-n1cccc12	6	-3	5	0	-11
Cc1ccc(NC(=O)CN(C)S(=O)(=O)c2cccc3cccnc23)cc1C	-2	-3	1	-1	12
O=C1c2cccc3cccc(c23)C(=O)N1Cc1cccnc1	3	-6	2	-3	20
Cc1ccc(S(=O)(=O)N2CCOC23CCN(C(=O)c2ccc(Cl)cc2Cl)CC3)cc1	32*	-4	22	1	-24
COc1cc(/C=c2\s/c(=C(/C#N)C(=O)N3CCCC3)n(-c3ccccc3)c2=O)ccc1O	11	0	138*	72*	0
COc1ccc(Nc2cc(C(=O)NCCCN(C)C3CCCCC3)c3ccccc3n2)c(OC)c1	0	-2	34*	3	-14
Cc1c(NC(=O)c2cc3c(s2)-c2ccccc2OC3)cccc1[N+](=O)[O-]	13	-8	3	1	-40*
CCN(C(=O)COC(=O)Cc1cccc2ccccc12)C1CCS(=O)(=O)C1 (centres undefined)	2	-6	2	0	-3
CCc1ccccc1NC(=O)Nc1nnc(N(CC)c2ccccc2)s1	-10	-2	2	0	11
COc1ccc(CNC(=O)C2CCN(S(=O)(=O)N3CCC(C)CC3)CC2)c(OC)c1	-6	1	-4	-1	-7
CCc1cc2c(cc3c(=O)n(CC(=O)NC4CCCCC4)nc(CC)n32)s1	1	2	0	0	-4
COc1ccc(Cl)cc1NC(=O)c1ccc2c(c1)CCN2S(C)(=O)=O	-2	1	1	2	-13
COc1ccc(CC(=O)N2CCN=C2SC)cc1	1	.	3	1	-79*
O=C(CCNS(=O)(=O)c1cccs1)Nc1nccs1	-6	-6	2	0	-32*
CCSc1nnc(-c2sc3nnc(-c4ccccc4)c(-c4ccccc4)c3c2N)o1	6	3	109*	64*	-1
CCOC(=O)c1ccc(NC(=O)CC2C(=O)N(c3cccc(OC)c3)C(=O)N2Cc2ccc(OC)cc2)cc1 (centres undefined)	-5	-3	6	0	-8
Cc1c(NC(=O)CSc2nncn2-c2ccccc2)c(=O)n(-c2ccccc2)n1C	5	-7	2	1	-11
O=C(Nc1ccc(F)cc1)C1CCC(N2C(=O)c3ccccc3C2=O)CC1 (centres undefined)	-1	0	7	1	-30*
CC(C)NC(=O)NC(=O)COC(=O)c1ncc(Cl)c(Cl)c1Cl	7	-7	2	0	10
Cc1ccc(S(=O)(=O)c2nnn3c2nc(NCCc2ccccc2)c2sccc23)cc1	-2	-5	5	1	-27
COc1ccc(N(CC(=O)NC2CCCCC2)C(=O)c2ccc(C)s2)cc1OC	32*	-3	-1	-1	10
Cc1cccc(NC(=O)CSc2nc3ccccc3nc2N2CCCCC2)c1C	2	-2	-1	-1	-3
Cc1ccc2c(c1)N(C(=O)N1CCC(C(=O)NCc3ccco3)CC1)CC(C)O2 (centres undefined)	-2	-3	0	0	13
CCOC(=O)CC1(NC(=O)c2cc(COc3ccc(F)c(F)c3)on2)CCCCC1	1	-2	31*	2	32
SMILES	TRHR PAM	D1 PAM	D1 ag	TRHR ag	D1 antag
CCCC(=O)N1CCN(c2nc3ccccc3s2)CC1	3	-5	4	1	7
Cc1cc(-n2c(SCC(=O)NCc3cccs3)nc3n[nH]c(C)c3c2=N)ccc1Cl	3	-15	3	0	-42*
CN(CCNC(=O)c1ccc(CS(=O)(=O)c2c(Cl)cccc2Cl)o1)CCc1ccccc1	0	-13	5	0	-56*
O=C(O)c1ccccc1N/N=C/C1=C(N2CCOCC2)C(=C\c2ccccc2)/CC1	-3	-5	24	14	-30*
CCN(CC)c1ccc2cc(-c3nnc(-c4ccncc4)o3)c(=O)oc2c1	12	-9	199*	285*	-18
CC1CN(C)C(C)C/C1=N\Oc1ccc([N+](=O)[O-])cc1 (centres undefined)	-9	-7	4	3	-31*
Cc1ccc(S(=O)(=O)c2nnn3c2nc(NC(C)C)c2sccc23)cc1	-7	-7	5	0	-30*
COc1ccc(-c2noc(COc3cc(C)ccc3C)n2)cc1OC	-18	-2	47*	2	5
COc1cc(OC)cc(C(=O)NC(=S)Nc2ccc(N3CCCC3)cc2)c1	2	-5	0	0	-35*
